# In article PMC9838217, “Structure of SALL4 zinc finger domain reveals link between AT-rich DNA binding and Okihiro syndrome”:
# Numbering of substitutions follows the chain as printed.
# Tests used:
# Experiment in all cases: HT-SELEX; high values mean tight binding
# Conditions in all cases: protein: recombinant; vector His6-GST; dsDNA, one strand shown
# SALL4 ZFC4 WT (HT-SELEX) = molecular target: T1, SALL4 ZFC4 WT (HT-SELEX) (Mus musculus, UniProt Q8BX22 870-940)
# T1 sequence: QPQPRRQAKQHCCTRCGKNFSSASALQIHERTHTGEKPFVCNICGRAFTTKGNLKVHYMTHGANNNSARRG
# Outline: (§1)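 DNA from a random library (1.5 µg in the first cycle, 200 ng afterwards) was incubated with purified recombinant mouse SALL4 zinc finger cluster 4, residues 870–940 (1 µg), for 10 min at room temperature in 100 µl buffer: 10 mM Tris–HCl pH 7.5, 50 mM NaCl, poly(dI-dC), DTT. Bound complexes were pulled down on Ni2+ beads, washed and PCR-amplified, and the selection was repeated for up to 6 cycles in triplicate. MiSeq reads were scanned for 6-mers, and binding signal is each canonical k-mer's read fraction as fold change over the initial random library.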
# [1] = molecular target: T2, SALL4 ZFC4 R900W (HT-SELEX) (Mus musculus, UniProt Q8BX22 870-940, R900W)
# T2 sequence: T1 sequence with R31W
# Outline: as §1
# [2] = molecular target: T3, SALL4 ZFC4 G921D (HT-SELEX) (Mus musculus, UniProt Q8BX22 870-940, G921D)
# T3 sequence: T1 sequence with G52D
# Outline: as §1
Sequence,binding signal (SALL4 ZFC4 WT (HT-SELEX)) [fold-change vs cycle 0],binding signal [1] [fold-change vs cycle 0],binding signal [2] [fold-change vs cycle 0]
CAACTG,0.724 ± 0.0172,0.829 ± 0.0401,0.9 ± 0.0128
CCCTAG,0.516 ± 0.0342,0.601 ± 0.0265,0.667 ± 0.029
TGAGAA,1.37 ± 0.0413,1.49 ± 0.0497,1.38 ± 0.0987
CGAAAA,0.827 ± 0.0572,0.851 ± 0.0107,0.912 ± 0.0336
ACGTGG,0.369 ± 0.00823,0.462 ± 0.0221,0.54 ± 0.0513
CAAGGG,0.487 ± 0.0326,0.5882 ± 0.00585,0.665 ± 0.033
GTCATA,1.45 ± 0.0661,1.36 ± 0.05,1.34 ± 0.0974
AAGTGC,0.551 ± 0.0359,0.63 ± 0.00993,0.76 ± 0.0221
AAAAAG,1.57 ± 0.0619,1.68 ± 0.0943,1.52 ± 0.129
CTGTCC,0.398 ± 0.039,0.493 ± 0.0175,0.587 ± 0.0324
CGTAAG,0.774 ± 0.0532,0.862 ± 0.0372,0.905 ± 0.0422
CGATTC,0.682 ± 0.0336,0.738 ± 0.0472,0.84 ± 0.0386
CATCAC,0.892 ± 0.0417,0.975 ± 0.0159,1.032 ± 0.00917
CACGAA,0.608 ± 0.0441,0.706 ± 0.0334,0.781 ± 0.0236
GGATCC,0.489 ± 0.0186,0.559 ± 0.0217,0.643 ± 0.0527
CAACCA,0.686 ± 0.0177,0.804 ± 0.0166,0.877 ± 0.0338
GTGATA,1.42 ± 0.0582,1.47 ± 0.0649,1.39 ± 0.0928
AAACTC,1.19 ± 0.0627,1.3 ± 0.0461,1.28 ± 0.0858
GAGTAA,1.45 ± 0.0607,1.57 ± 0.0835,1.43 ± 0.106
ATAACA,2.52 ± 0.194,2.06 ± 0.122,1.83 ± 0.192

Sequence,binding signal (SALL4 ZFC4 WT (HT-SELEX)) [fold-change vs cycle 0],binding signal [1] [fold-change vs cycle 0],binding signal [2] [fold-change vs cycle 0]
CAGTCA,0.794 ± 0.0288,0.925 ± 0.0192,0.946 ± 0.028
CGTAGA,0.623 ± 0.00876,0.7054 ± 0.00296,0.786 ± 0.024
TTAAAA,2.8 ± 0.232,2.26 ± 0.146,1.97 ± 0.21
AACAAA,1.75 ± 0.107,1.8 ± 0.139,1.64 ± 0.143
CCATCA,0.823 ± 0.0184,0.957 ± 0.0265,0.949 ± 0.0116
CGACAA,0.4483 ± 0.00206,0.523 ± 0.0149,0.653 ± 0.0169
GTGGGA,0.413 ± 0.0385,0.478 ± 0.0252,0.567 ± 0.0443
CGTCAG,0.341 ± 0.0358,0.427 ± 0.0193,0.535 ± 0.0656
ACCATC,0.858 ± 0.0322,0.944 ± 0.0334,0.994 ± 0.0236
ACTGTG,0.743 ± 0.0431,0.842 ± 0.0558,0.876 ± 0.035
TTCAAA,1.81 ± 0.113,1.83 ± 0.0928,1.66 ± 0.161
ACACCA,0.735 ± 0.0297,0.841 ± 0.0318,0.903 ± 0.0271
GACCGA,0.327 ± 0.0131,0.4 ± 0.0327,0.52 ± 0.0745
AATAGT,1.96 ± 0.0795,1.94 ± 0.0794,1.77 ± 0.136
AGGACT,0.864 ± 0.0148,0.994 ± 0.0593,1.02 ± 0.0375
TGCACA,0.529 ± 0.0293,0.586 ± 0.0273,0.698 ± 0.0457
CGAAAG,0.614 ± 0.0288,0.735 ± 0.037,0.79 ± 0.0572
TGTTAA,1.94 ± 0.0917,2 ± 0.113,1.77 ± 0.143
GACGTA,0.666 ± 0.0264,0.752 ± 0.0315,0.823 ± 0.0398
GGACAC,0.362 ± 0.012,0.454 ± 0.013,0.559 ± 0.0612

Sequence,binding signal (SALL4 ZFC4 WT (HT-SELEX)) [fold-change vs cycle 0],binding signal [1] [fold-change vs cycle 0],binding signal [2] [fold-change vs cycle 0]
AAACAA,1.75 ± 0.117,1.82 ± 0.0942,1.66 ± 0.151
CAGCTC,0.332 ± 0.0301,0.394 ± 0.00722,0.526 ± 0.0361
AGTCCA,0.746 ± 0.0239,0.878 ± 0.0374,0.929 ± 0.0398
GTTGGA,0.713 ± 0.0283,0.83 ± 0.0624,0.883 ± 0.0383
CTTACA,1.41 ± 0.0514,1.55 ± 0.0884,1.43 ± 0.0941
AACCAC,0.74 ± 0.0275,0.83 ± 0.0479,0.879 ± 0.0101
CTTGCC,0.3123 ± 0.00236,0.384 ± 0.0251,0.501 ± 0.0709
CACACG,0.405 ± 0.0118,0.525 ± 0.0166,0.649 ± 0.0779
CCGAAA,0.495 ± 0.0231,0.559 ± 0.0265,0.66 ± 0.0717
CTTGTC,0.741 ± 0.0177,0.888 ± 0.0216,0.915 ± 0.0332
AGTAAG,1.58 ± 0.0246,1.73 ± 0.024,1.53 ± 0.116
TGGCAA,0.479 ± 0.0154,0.535 ± 0.0186,0.673 ± 0.0414
CCCTAA,0.849 ± 0.0207,0.947 ± 0.00994,0.952 ± 0.0492
CTCCAA,0.746 ± 0.0518,0.878 ± 0.04,0.924 ± 0.0231
CTGAAA,1.19 ± 0.0701,1.28 ± 0.0787,1.21 ± 0.0732
ATCCCC,0.549 ± 0.0564,0.604 ± 0.0359,0.664 ± 0.0449
ATGTTG,1.2 ± 0.026,1.29 ± 0.0687,1.28 ± 0.0984
TTGCAA,1.13 ± 0.0202,1.09 ± 0.0477,1.146 ± 0.00914
CACTTA,1.34 ± 0.0677,1.46 ± 0.0563,1.38 ± 0.0979
GATATA,2.54 ± 0.207,1.98 ± 0.124,1.77 ± 0.173
